In PubChem BioAssay AID588852 (The Scripps Research Institute Molecular Screening Center, 2011):
In all, about 360,000 compounds went through this assay and about 4,600 (1.3%) were called active. The sample holds actives, similar compounds and a random draw of the others, so the mix is not that of the screen.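 The calls were made as follows: active = percent inhibition above its own plate's cutoff, namely the mean of that plate's compound wells plus 3 SD; inactive = the rest.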 Peptide text beside a SMILES is read from it. * marks the point of attachment. Bz = O=C(c1ccccc1)*

What follows are compounds tested against Muscarinic acetylcholine receptor M1 (Homo sapiens) (UniProt P11229) (assay: CHRM1 blockers of acetylcholine calcium response – CHO-K1 cells, Fluo-8 calcium fluorescence, 1536-well, primary screen (AID 588852;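 also: peak over basal fluorescence ratio during 140 s after agonist addition; 0% = ACh EC80 plus DMSO and 100% = DMSO alone without agonist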)). Settings: CHO-K1 hM1, Fluo-8 calcium fluorescence, ACh EC80 antagonist; at 3 µM; stronger effect = higher value.
Muscarinic acetylcholine receptor M1 (Homo sapiens), sequence (P11229 whole entry, looked up): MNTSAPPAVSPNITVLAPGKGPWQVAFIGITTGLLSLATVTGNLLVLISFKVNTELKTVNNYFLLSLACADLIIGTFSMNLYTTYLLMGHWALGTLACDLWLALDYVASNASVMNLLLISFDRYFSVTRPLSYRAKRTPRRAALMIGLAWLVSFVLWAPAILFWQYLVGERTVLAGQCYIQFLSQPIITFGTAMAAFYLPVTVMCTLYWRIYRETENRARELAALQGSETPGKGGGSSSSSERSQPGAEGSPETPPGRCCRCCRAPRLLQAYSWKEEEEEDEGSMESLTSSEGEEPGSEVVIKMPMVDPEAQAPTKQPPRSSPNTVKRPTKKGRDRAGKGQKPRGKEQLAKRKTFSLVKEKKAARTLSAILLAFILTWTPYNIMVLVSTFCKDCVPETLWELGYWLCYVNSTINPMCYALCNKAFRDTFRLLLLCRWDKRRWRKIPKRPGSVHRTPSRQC

Row | SMILES | inhibition
1 | O=C(OCC(=O)N1CCc2ccccc21)C1CCCN1S(=O)(=O)c1ccc(Cl)cc1 (stereo not given) | -8.54% (inactive)
2 | CC(NC(=O)COc1cccnc1[N+](=O)[O-])c1ccc(Cl)cc1Cl (stereo not given) | 42.6% (active)
3 | Nc1nnc(SCC(=O)Nc2ccc3nc(SCC(=O)Nc4ccccc4)sc3c2)s1 | 30.3% (active)
4 | CCc1ccc2c(c1)NC(=O)C2(C)Cc1ccc(OC(F)(F)F)cc1 (stereo not given) | -13.1% (inactive)
5 | COc1ccc(NC(=O)C2(C)Cc3c(-c4cccc(NC(C)=O)c4)ccnc3O2)cc1 (stereo not given) | -7.09% (inactive)
6 | COc1ccc(C(=O)Oc2ccc(-c3nnco3)cc2)cc1S(=O)(=O)N1CCOCC1 | 0.6% (inactive)
7 | CCN1CN(Cc2ccccc2)CNC1=S | 0.26% (inactive)
8 | Cc1ccc2c(Cl)c(C(=O)NCCCn3ccnc3)sc2c1 | -10.2% (inactive)
9 | CN(C)CCNC(=O)c1ccc(-c2cn3c(-c4ccc(Oc5ccccc5)cc4)cnc3cn2)cc1 | -3.33% (inactive)
10 | CC1=C(C(=O)N(C(C)C)C(C)C)CC(CC(=O)NCC2CCCCC2)C(=O)N1Cc1ccccc1 (stereo not given) | -28.2% (inactive)
11 | COc1ccccc1C(CNC(=O)c1cccc(NS(=O)(=O)c2ccc(Br)cc2)c1)N(C)C (stereo not given) | 99.2% (active)
12 | COc1ccc(-c2cc(C(=O)N(C)Cc3ccc(OC)c(OC)c3OC)c3ccccc3n2)cc1OC | 41.5% (active)
13 | CCOC(=O)C1=CCC2C(=O)N(Cc3ccccc3)C(=O)C12 (stereo not given) | -8.51% (inactive)
14 | CN(C(=O)CN1CCN(c2cc(-c3ccc(OCc4ccccc4)cc3)ncn2)CC1)c1ccccc1 | 30.1% (active)
15 | Cc1cc(NC(=O)c2cc3ccccc3o2)no1 | 0.12% (inactive)
16 | COc1ccc(CC(N)c2csc(NC(=O)NC(c3ccccc3)c3ccccc3)n2)cc1 (stereo not given) | -1.87% (inactive)
17 | O=C(COc1cccnc1[N+](=O)[O-])Nc1ccc(Cl)cc1F | 3.68% (inactive)
18 | CC1CCC2CCCCC2N1C(=O)c1cc([N+](=O)[O-])cc([N+](=O)[O-])c1 (stereo not given) | -3.75% (inactive)
19 | O=C(CSc1nc2ccccc2o1)N1c2ccccc2Sc2ccc(Cl)cc21 | -3.61% (inactive)
20 | CC(=O)Nc1ccc(-c2csc(NC(=O)Nc3ccccc3)n2)cc1 | 38.3% (active)
21 | CCOC(=O)N1CCN(C(=O)c2ccc3c(=O)n(CCc4ccc(OC)c(OC)c4)c(=O)[nH]c3c2)CC1 | 62.3% (active)
22 | O=C1CCc2cc(S(=O)(=O)N3CCC(C(=O)NCc4ccccc4Cl)CC3)ccc2N1 | -13.3% (inactive)

Row | SMILES | inhibition
23 | CCOC(=O)C1=CC[C@@H](c2ccncc2)N(S(=O)(=O)c2ccc(C)cc2)C1 | 24.6% (inactive)
24 | COc1ccccc1C(CNC(=O)c1cccc(S(=O)(=O)Nc2ccc(F)cc2)c1)N(C)C (stereo not given) | 100% (active)
25 | O=C(CSc1nnc(-c2ccco2)o1)NCC(=O)c1ccccc1 | -3.08% (inactive)
26 | Cc1ccc(CN2CC(N3CCC(Cc4ccccc4)CC3)CS2(=O)=O)cc1 (stereo not given) | -11.4% (inactive)
27 | O=C(NCCCO)c1cc2c([nH]c3ccccc32)c(-c2ccc(F)cc2)n1 | 1.06% (inactive)
28 | COc1ccc(/C=C/C(=O)c2c(O)cc(OC)cc2OC)cc1 | 4.93% (inactive)
29 | COc1ccc(CNC(=O)C(c2ccc(O)cc2)N(Cc2ccco2)C(=O)c2snc(C(N)=O)c2N)cc1 (stereo not given) | 34.8% (active)
30 | CC1(C)CC(=O)C=C(N2CCOCC2)C1 | -7.94% (inactive)
31 | CC12C(=O)N(n3cnnc3)C(=O)C1C1C=CC2C1 (stereo not given) | 2.29% (inactive)
32 | Cc1ccc(C(C)C)cc1OCCN1CCCC1 | 53% (active)
33 | O=C(CSc1nc2ncccc2[nH]1)Nc1ccc2c(c1)OCCO2 | -2.03% (inactive)
34 | COc1ccc(-c2cc(C(=O)n3cnc4ccccc43)c3ccccc3n2)cc1 | -11.1% (inactive)
35 | Cc1nc(-c2ccc(F)cc2)c(CC(=O)Nc2cccc(S(=O)(=O)N3CCOCC3)c2)s1 | 0.85% (inactive)
36 | O=C(Nc1ccc2ccccc2c1)Nc1ccc2snnc2c1 | 32.8% (active)
37 | NC(=O)C1(N2CCCC2)CCN(Cc2ccccc2)CC1 | 2.73% (inactive)
38 | CC(=O)n1cc([C@@H]2C=C(C(=O)N3CCN(Cc4ccc5c(c4)OCO5)CC3)O[C@H](OCc3ccc(CO)cc3)C2)c2ccccc21 | 15.6% (inactive)
39 | Cc1ccc(CN2CCN(Cc3ccc4ncccc4c3)CC2CCO)cc1 (stereo not given) | 5.31% (inactive)
40 | O=S1(=O)C[C@@H](N2CCN(CCO)CC2)[C@H](COCc2ccccc2)N1 | 8.79% (inactive)
41 | CCc1ccc(NC(=O)CN2C(=O)COc3ccc(S(=O)(=O)N4CCCC4)cc32)cc1 | -15.9% (inactive)
42 | CC(=O)Nc1cc(-c2ccc(N3CCN(C)CC3)cc2)cn2c(-c3ccc(F)cc3)cnc12 | -18.1% (inactive)
43 | COc1ccc(CNC(=O)COC(=O)c2ccc(C)c(S(=O)(=O)N3CCOCC3)c2)cc1OC | -2.56% (inactive)
44 | CC(CCc1ccccc1)NC(=O)c1cnc(Cl)c(Cl)c1 (stereo not given) | 2.23% (inactive)

Row | SMILES | inhibition
45 | CCCCC(=O)NNC(=S)NC(=O)C(c1ccccc1)c1ccccc1 | 68.7% (active)
46 | CC1(c2cccc(Br)c2)NC(=O)N(CC(=O)NCCC2=CCCCC2)C1=O (stereo not given) | -4.07% (inactive)
47 | COc1cc(S(=O)(=O)N(Cc2cccs2)C2CC2)ccc1-n1cnnn1 | -5.47% (inactive)
48 | CC(=O)N1c2ccc(S(=O)(=O)N3CCC(C(=O)N4CCN(c5ccccc5)CC4)CC3)cc2CC1C (stereo not given) | 10.8% (inactive)
49 | C[n+]1cccc(C(=O)O)c1 | -30.2% (inactive)
50 | CSCCC(NC(=O)c1ccco1)C(=O)NCCc1ccc(F)cc1 (stereo not given) | 4.11% (inactive)
51 | COc1ccc(Cl)cc1NC(=O)CN(C)C(=O)c1cc2ccccc2cc1OC | -2.48% (inactive)
52 | CSc1ncccc1C(=O)N1CCCC(Nc2ccc(F)c(F)c2)C1 (stereo not given) | -21.9% (inactive)
53 | Cn1c(=O)n(C)c2cc(NS(=O)(=O)c3ccc(F)cc3)ccc21 | 4.92% (inactive)
54 | NC(=O)CC[C@@H]1NC(=O)[C@@H]2CCCN2C(=O)c2cc([N+](=O)[O-])cc(F)c2NCCC[C@@H](C(N)=O)NC1=O | -13.1% (inactive)
55 | O=C(NC(Cc1ccccc1)C(=O)N1CCCC1C(=O)O)c1ccccc1 (stereo not drawn) (Bz-Phe-Pro-OH; configuration not given here) | -9.18% (inactive)
56 | Cc1nc(COc2cc3oc(=O)cc(C)c3cc2Cl)cs1 | -7.17% (inactive)
57 | CC(=O)Nc1ccc(NC(=O)CSc2nnnn2C2CCCCC2)cc1 | -17.6% (inactive)
58 | COc1ccccc1NC(=O)COC(=O)c1ccccc1SCC(=O)N1CCCC1 | -4.49% (inactive)
59 | NS(=O)(=O)c1cccc(NC(=O)CC23CC4CC(CC(Br)(C4)C2)C3)c1 | 6.38% (inactive)
60 | CN(Cc1ccccc1F)C(=O)C(Cc1ccccc1)NC(=O)c1ccccc1 (stereo not given) | 33.5% (active)
61 | CN(C)Cc1ccc(F)cc1Sc1cc(Cl)ccc1Cl | 91.5% (active)
62 | COc1ccc(OC)c(-c2c(=O)n(OCc3ccccc3Br)c3ccccc3[n+]2[O-])c1 | -8.89% (inactive)
63 | Cc1ccc(-c2nc3ccc(Br)cn3c2Cc2ccccc2C(F)(F)F)cc1 | -2.72% (inactive)
64 | Cn1c(SCC(=O)N2CCCCC2)nc2c(c1=O)SCC2 | 17.4% (inactive)
65 | Nc1ncnc2c1ncn2[C@@H]1O[C@H](C(=O)NCC(F)(F)F)[C@@H](O)[C@H]1O | -26.1% (inactive)
66 | O=C(NCC(=O)N(Cc1cccs1)C(C(=O)NC1CCCCC1)c1ccco1)c1cccs1 (stereo not given) | 35.6% (active)

Row | SMILES | inhibition
67 | Cc1cc(/C=C2/SC(=O)N(CC(=O)N3CCCC3)C2=O)ccc1N1CCOCC1 | -1.78% (inactive)
68 | COc1ccccc1CN1CCN(Cc2cc(OC)c(OC)cc2OC)CC1 | -21.9% (inactive)
69 | Cc1ccc(-c2ccc(=O)n(Cc3ccc(F)cc3Cl)n2)cc1 | -14.4% (inactive)
70 | OC(C#CCN1CCOCC1)(c1ccccc1)C1CCCCC1 (stereo not given) | 50.9% (active)
71 | CCOC(=O)C1=CCC(c2ccc(F)cc2)N(S(=O)(=O)c2ccc(C)cc2)C1 (stereo not given) | 34% (active)
72 | Clc1cccc(Cc2c(-c3cccc(Cl)c3)nc3ccc(Cl)cn23)c1 | -29.8% (inactive)
73 | O=C(Nc1c2c(nn1-c1ccccc1)CS(=O)(=O)C2)C1CCCC1 | -10.8% (inactive)
74 | CC(=O)Nc1ccc(C(=O)CSc2nnc(Cc3ccccc3)o2)cc1 | -12.2% (inactive)
75 | Cc1nnc(SC(C)C(=O)c2c[nH]c3ccccc23)n1C1CC1 (stereo not given) | 2.35% (inactive)
76 | S=C(NCCCc1cnc[nH]1)NCCCN(Cc1ccc(Cl)c(Cl)c1)c1ccc(Br)cn1 | 0.91% (inactive)
77 | CC(C)C1Nc2c(C(=O)O)cccc2C(Nc2ccccc2C(=O)O)C1(C)C (stereo not given) | 2.52% (inactive)
78 | Nn1c(SCC(=O)Nc2nccs2)nncc1=O | 11.7% (inactive)
79 | C/C(=N\NC(=S)NCc1ccccc1)C1CCCCC1 | -9.74% (inactive)
80 | Cc1nn(-c2ccccc2)nc1C(=O)OCC(=O)N1CCCCC1C (stereo not given) | 3.01% (inactive)
81 | CCN(CCCCOC(=O)c1ccc(OC)c(OC)c1)C(C)Cc1ccc(OC)cc1 (stereo not given) | 91.6% (active)
82 | O=C(Nn1cnnc1)c1cc(Cl)ccc1Cl | -9.41% (inactive)
83 | CC1CCCC(C)N1C(=O)COC(=O)COc1ccccc1C#N (stereo not given) | -15.1% (inactive)
84 | CC(CN1CCCCC1)c1ccccc1 (stereo not given) | -23.4% (inactive)
85 | COC(=O)c1ccccc1Sc1c(/C=N/OCc2ccc(Cl)cc2)c(C(F)(F)F)nn1C | 6.15% (inactive)
